Read-out in assay [1]: Cytochrome P450 (CYP24A1_1), CYP24A1 (gene 1591)
The assay is described as follows: LTEA_HepaRG_CYP24A1_1: Life Technologies and Expression Analysis (LTEA) Assay for Cytochrome P450 (CYP24A1_1) using HepaRG (AID 2283671; active = hit-call score of the fitted dose curve at least 0.9, where 1 is the maximum; inactive = score below 0.9). The following applies: mRNA level, 48 h; actives raise or lower the signal. The method in brief:
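In this test, gene induction or suppression of CYP24A1 in human HepaRG liver cells is measured by qRT-PCR after 48 h chemical treatment (eight concentrations, maximum 100 uM). Values are fitted bidirectionally relative to DMSO.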

Assay [2] is described as follows: CCTE_Padilla_ZF_144hpf_TERATOSCORE: (Legacy) CCTE's 144 Hour Post-fertilization zebrafish Assay Teratoscore, Padilla Lab (AID 2283679; active = hit-call score of the fitted dose curve at least 0.9, where 1 is the maximum; inactive = score below 0.9;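 note: zebrafish embryos with chorions exposed by immersion from 6-8 hpf to 5 dpf with daily renewal; teratogenicity score from eye scoring of death hatching and malformations at 144 hpf; higher score means more developmental defects relative to DMSO baseline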). The method in brief: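 Larvae scored by eye at 144 hpf for death, hatching and malformations after a day in clean Hanks'. Before that, daily-renewed exposure at 80 uM (0.4% DMSO, 26C) from roughly 6-8 hpf through 5 dpf, 4 embryos per chemical.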

Assay [3] is described as follows: CEETOX_H295R_MTT_cell_viability: Viability Assessment in the CeeTox HT-H295R MTT Assay (AID 2283718; active = hit-call score of the fitted dose curve at least 0.9, where 1 is the maximum; inactive = score below 0.9). The essentials:
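MTT reduction (0.5 mg/ml, 4 h at 37 C; absorbance at 570 and 650 nm) gave viability as background-corrected percent change versus controls. H295R cells had 48 h forskolin (10 uM) prestimulation, then 48 h chemical exposure at 0.1% DMSO.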

The nature of assay [4]: Tanguay_ZF_120hpf_ActivityScore_legacy: (Legacy) Oregon State University Tanguay Lab 120 Hour Post-fertilization zebrafish Assay Score for Activity (AID 2283742).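 For AC50: dechorionated Tropical 5D wild-type zebrafish embryos held singly per well; static exposure from 6 hpf until 120 hpf at 28 °C.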 The essentials: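 Embryos are staged, enzymatically dechorionated at 4 hpf, placed individually at 6 hpf, then held in test chemical (0.64% DMSO) at 28C until 120 hpf. Mortality and malformations are scored by brightfield, with non-mortality endpoints skipped for dead embryos.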

The target of assay [5] is Luciferin 4-monooxygenase (Photinus pyralis) (UniProt P08659). Put plainly: CCTE_Simmons_QuantiLum_inhib_2: CCTE's Firefly Luciferase Inhibition Assay, Simmons Lab (AID 2283767).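 For AC50: potency for inhibitors that lower luciferase luminescence relative to DMSO.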 The essentials: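 Counter-screen for nonspecific enzyme inhibition: purified firefly luciferase incubated 30 min at 37C with chemicals up to 87.5 uM final, then luminescence measured after luciferin/dATP injection; activity fitted against DMSO baseline.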
Chain of Luciferin 4-monooxygenase (Photinus pyralis) (P08659 whole entry, looked up): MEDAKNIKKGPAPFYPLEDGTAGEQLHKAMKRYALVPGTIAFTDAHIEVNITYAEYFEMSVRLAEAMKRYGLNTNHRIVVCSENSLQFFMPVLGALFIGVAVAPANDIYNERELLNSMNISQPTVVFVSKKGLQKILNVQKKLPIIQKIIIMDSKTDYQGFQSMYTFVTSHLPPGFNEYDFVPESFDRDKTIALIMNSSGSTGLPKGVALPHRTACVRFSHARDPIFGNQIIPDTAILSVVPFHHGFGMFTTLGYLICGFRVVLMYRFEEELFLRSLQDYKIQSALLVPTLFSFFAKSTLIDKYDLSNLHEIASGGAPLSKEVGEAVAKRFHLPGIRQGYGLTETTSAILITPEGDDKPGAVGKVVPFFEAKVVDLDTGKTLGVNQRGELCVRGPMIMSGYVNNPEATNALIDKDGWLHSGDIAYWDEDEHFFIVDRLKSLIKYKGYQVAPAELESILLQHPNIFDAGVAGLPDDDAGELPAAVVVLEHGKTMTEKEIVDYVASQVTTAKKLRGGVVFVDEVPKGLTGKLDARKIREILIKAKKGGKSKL

In assay [6] the test system is chicken Androgen Receptor (AR), gene 422165. Put plainly: ATG_chAR_XSP1: Attagene TRANS-FACTORIAL Multi-Species (XSP1) HepG2 Assay for chicken Androgen Receptor (AR) (AID 2283768). The method in brief:
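HepG2 cells transiently transfected with multiplexed GAL4-UAS reporter units expressing chimeric chicken AR-Gal4; 3 nM 6-alpha-fluorotestosterone for partial AR stimulation; 24 h after dosing, reporter mRNA by RT-PCR and capillary electrophoresis, gain-of-signal versus DMSO.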

The subject of assay [7] is frog Androgen Receptor (AR), gene 399456. The assay is described as follows: ATG_frAR_XSP1: Attagene TRANS-FACTORIAL Multi-Species (XSP1) HepG2 Assay for frog Androgen Receptor (AR) (AID 2283770). The method, then: ATG_XSP1_multi-species_TRANS is a cell-based, multiplexed assay created by modifying the existing Attagene TRANS-FACTORIAL system to include a panel of nuclear receptors from some or all the following species: human (Homo sapiens), mouse (Mus musculus), frog (Xenopus laevis), zebrafish (Danio rerio), chicken (Gallus gallus), and turtle (Chrysemys picta). The ECOTOX-FACTORIAL format uses HepG2, a human liver cell line, with measurements taken at 24 hours after chemical dosing in a 24-well plate. Xsp1 included 3 nM 6-alpha-fluorotestosterone to partially stimulate the androgen receptor.ATG_frAR_XSP1 is one of 29 assay components measured or calculated from the ATG_XSP1_multi-species_TRANS assay. It is designed to make measurements of mRNA induction, a form of inducible reporter, as detected with fluorescence intensity signals by Reverse transcription polymerase chain reaction (RT-PCR) and Capillary electrophoresis technology.The assay endpoint ATG_frAR_XSP1 was analyzed in the positive analysis fitting direction relative to DMSO as the negative control and baseline of activity. […] Furthermore, this assay endpoint can be referred to as a primary readout, because this assay has produced multiple assay endpoints where this one serves a reporter gene function. […]

For assay [8], the system named is zebrafish Androgen Receptor (AR), gene 100005148. The assay is described as follows: ATG_zfAR_XSP1: Attagene TRANS-FACTORIAL Multi-Species (XSP1) HepG2 Assay for zebrafish Androgen Receptor (AR) (AID 2283771). The essentials:
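HepG2 cells were transiently transfected with a zebrafish AR-GAL4 reporter system and partially stimulated with 3 nM 6-alpha-fluorotestosterone. Reporter mRNA was measured after 24 h dosing by RT-PCR with capillary electrophoresis, and gain-of-signal was fitted relative to DMSO.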

The nature of assay [9]: STM_H9_OrnithineISnorm_perc: Stemina devTOX quickPredict H9 human embryonic stem cell (hESC)-based Assay for Ornithine (ORN) Metabolite Biomarker, Normalized (AID 2283712; active = hit-call score of the fitted dose curve at least 0.9, where 1 is the maximum; inactive = score below 0.9;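 note: ornithine released into spent medium during last day measured by mass spectrometry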). The method in brief: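 Cells: undifferentiated H9 hESC. Dosing: 72 h, media replaced every 24 h. Sample: final 24-h conditioned media, 40% acetonitrile. Read: UPLC-HRMS ornithine area vs 13C standard, % DMSO control.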

The nature of assay [10]: STM_H9_CystineISnorm_perc: Stemina devTOX quickPredict H9 human embryonic stem cell (hESC)-based Assay for Cystine (CYSS) Metabolite Biomarker, Normalized (AID 2283713; active = hit-call score of the fitted dose curve at least 0.9, where 1 is the maximum; inactive = score below 0.9). The essentials: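 Secreted cystine was measured by UPLC-HRMS in H9 hESC medium after 72h compound exposure with 24-hourly replenishment. Values are standard-normalized areas relative to 0.1% DMSO.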
The nature of assay [11]: STM_H9_OrnCyssISnorm_ratio: Stemina devTOX quickPredict H9 human embryonic stem cell (hESC)-based Assay for Ornithine (ORN):Cystine (CYSS) Ratio (AID 2283714). The method in brief:
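Steps: H9 hESCs in pluripotent state dosed 72h, medium plus compound renewed every 24h; conditioned medium from the final 24h deproteinized in 40% acetonitrile; ORN and CYSS quantified by UPLC-HRMS with C13 spike-ins; ratio relative to vehicle.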

The nature of assay [12]: ArunA_CellTiter_hNC: Viability Assessment in the ArunA Biomedical's Oris Neural Crest (hNC) Cell Migration Assay (AID 2283752). The essentials:
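Viability of embryonic neural crest stem cells from the H9 line is scored 72 h after dosing, with DMSO as negative control and baseline. A drop in CellTiter Aqueous One signal indicates cytotoxicity.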

Assay [13] is described as follows: ArunA_CellTiter_hNP: Viability Assessment in the ArunA Biomedical's Oris Neural Crest (hNC) Cell Migration Assay (AID 2283753). The essentials: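 H9-derived hNP1 neuroprogenitors, 60,000/well on Matrigel, cultured 16 h, then 72 h chemical exposure in test medium. Cell titer via CellTiter Aqueous One; positive-direction fit vs DMSO.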
The nature of assay [14]: ArunA_Migration_hNP: ArunA Biomedical's Oris Neuroprogenitor (hNP) Cell Migration Assay (AID 2283754). The essentials:
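Human H9-derived hNP1 neuroprogenitors on Matrigel with LIF/bFGF, plated around seeding stoppers for 16 h at 37C; stoppers removed at start of 72 h chemical exposure. Calcein-AM staining, fluorescence 494/517 nm in detection zone; loss-of-signal vs DMSO; cytochalasin D control.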

A short description of assay [15]: ArunA_Migration_hNC: ArunA Biomedical's Oris Neural Crest (hNC) Cell Migration Assay (AID 2283755). The method in brief: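 Human H9-derived neural crest stem cells, 60,000/well on Matrigel, 16 h at 37C, then 72 h chemical exposure after seeding-stopper removal. Migration into detection zone read as calcein-AM fluorescence (ex494/em517), relative to DMSO.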
A short description of assay [16]: ArunA_NOG_NucleusCount: ArunA Biomedical's Neurite Outgrowth (NOG) Assay for Nucleus Count (AID 2283756). The method in brief: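 Human H9-derived differentiated neurons were exposed for 48 h right after seeding. Hoechst-stained nuclei gated by size and intensity were counted by automated high-content imaging as viable neurons. Loss of signal vs DMSO.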
A short description of assay [17]: ArunA_NOG_NeuriteLength: ArunA Biomedical's Neurite Outgrowth (NOG) Assay for Neurite Length (AID 2283757). The essentials:
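Differentiated human H9-derived neurons were exposed for 48 h from seeding, then stained with Hoechst and βIII-tubulin. Automated high-content imaging gave total neurite length per valid neuron, counting processes >10 um. Loss of signal was scored versus DMSO.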

A short description of assay [18]: ArunA_NOG_NeuritesPerNeuron: ArunA Biomedical's Neurite Outgrowth (NOG) Assay for Neurites Per Neuron (AID 2283758). The essentials:
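Differentiated human H9-derived neurons exposed to chemicals for 48 h from seeding, then stained with Hoechst and βIII-tubulin/DyLight 488. Automated imaging counted neurites (processes >10 um) per valid neuron; loss of signal versus DMSO scored.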

Assay [19] concerns Thyroperoxidase (TPO), gene 445522. The assay is described as follows: CCTE_Simmons_GUA_TPO: CCTE's Guaiacol Assay for Thyroperoxidase (TPO) Inhibition, Simmons Lab (AID 2283750). The essentials:
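Porcine thyroid microsomes (25 ug) in 200mM potassium phosphate, preincubated 30 s at 37C with compound (8 concentrations, 5 nM–87.5 uM) and 35mM guaiacol; 1mM H2O2 starts reaction. Absorbance change at 450nm over first 80 s; loss of signal versus DMSO, three replicates.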

Inconclusive results are not listed. Active and inactive are the calls of the source. Rule for the calls, unless noted: active = hit-call score of the fitted dose curve at least 0.9, where 1 is the maximum; inconclusive = response in the unintended direction; inactive = score below 0.9.

The term AC50 denotes the concentration at which the activity in the assay is half-maximal.

On to `C[C@]12C=CC3=C4CCC(=O)C=C4CC[C@H]3[C@@H]1CC[C@@H]2O`, for which the compound was classed as inactive in assay [1], in assay [3] and in assay [5]. In addition, the AC50 in assay [2] was 31 µM (active); in assay [4] it was 118 µM (active); in assay [6], 3.03 nM (active); in [7], 12.4 nM (active); in assay [8] it was 32.5 nM (active).
With `CCC[CH2][Sn]([Cl])([CH2]CCC)[CH2]CCC`, the half-maximal activity concentration (AC50) in [2] is 0.0309 µM (active); in [9] it was 0.519 µM (active); in [10], 0.546 µM (active); in assay [11], 0.497 µM (active); in assay [4], 0.317 µM (active); in [6], 334 nM (active). Also, in [8], the call was inactive.
In the case of `Oc1ccc2ccc3cccc4ccc1c2c34`, the AC50 is 15.2 µM (active) in assay [2]; 47.4 µM (active) in assay [4]; 14.7 µM (active) in assay [12]; 25.8 µM (active) in assay [13]; 50 µM (active) in [14]; 13.9 µM (active) in assay [15]. In addition, in [5], the AC50 was 48 µM (active). The outcome in [9], in assay [10], in assay [11], in assay [3], in assay [16] and in assay [17] was inactive. In addition, the outcome in assay [18] was inactive.
On to `CC(C)COC(=O)c1ccccc1C(=O)OCC(C)C`, for which the compound was called inactive in assay [1], in assay [3] and in [4]. For the same compound, the AC50 in [2] was 2.53 µM (active); in assay [9] it was 76.1 µM (active); in [10], 33 µM (active); in assay [11], 35.3 µM (active).
`CCCCCCCCn1sccc1=O`: the AC50 was 0.523 µM (active) in assay [2]; 43 µM (active) in assay [9]; 11.5 µM (active) in assay [10]; 22.4 µM (active) in assay [11]; 3.42 µM (active) in assay [4].
In the case of `[Cl-].[Cl-].[Hg+2]`, the AC50 in [2] is 0.0826 µM (active); in assay [9] it was 1.34 µM (active); in [10], 0.882 µM (active); in assay [11] it was 0.995 µM (active); in assay [4], 4.32 µM (active); in [19], 389 µM (active). Moreover, the AC50 in assay [5] was 10.4 µM (active).
On to `Cc1ccc(N)c(N)c1`, for which the AC50 in assay [2] is 80.4 µM (active); in assay [9], 18.9 µM (active); in [10] it was 23.4 µM (active); in [11], 22.7 µM (active); in assay [5], 0.334 µM (active). For the same compound, the call in [3] and in [4] was inactive.
Turning to `COC(=O)Nc1nc2ccccc2[nH]1`, the AC50 in [2] is 2.61 µM (active); in assay [10], 10 µM (active); in assay [11], 6.5 µM (active). Moreover, the result in assay [9], in [4] and in [5] was inactive.
For the compound `Cn1cc(-c2ccccc2)c(=O)c(-c2cccc(C(F)(F)F)c2)c1`, the half-maximal activity concentration (AC50) is 57 µM (active) in assay [2] and 0.0803 µM (active) in assay [9]. The outcome in [10], in [11], in [3] and in assay [4] was inactive.
With `CN(C)C(=O)Nc1ccc(Cl)cc1`, the call in assay [1], in assay [9], in [10], in assay [11], in assay [4] and in assay [5] was inactive.
Regarding `O=[N+]([O-])C(Br)(CO)CO`, the compound was called inactive in [1] and in assay [4].

Values taken from PubChem BioAssay (EPA / NIEHS).
